Measurements as given in the supplement of paper PMC13380429.

System: Vero E6 infected with SARS-CoV-2
Test: inhibition of SARS-CoV-2 cytopathic effect; higher = more antiviral protection, active = above 15
Conditions: 48 h

Measured: inhibition of SARS-CoV-2 cytopathic effect

C1Cc2[nH]nc(-c3nn[nH]n3)c2C1
inactive: 1 nM -1.32% | 8.33 nM -1.1% | 100 nM -1.82% | 833.33 nM -3.19% | 10000 nM 2.43%

COc1ccc2nc3[nH]nc(C)c3c(NCCOCCO)c2c1
inactive: 1 nM -3.38% | 8.33 nM -2.01% | 100 nM -3.28% | 833.33 nM -0.23% | 10000 nM -2.9%

O=C(O)c1cc(O)c(O)c(O)c1 [gallic-acid]
inactive: 1 nM -1.87% | 8.33 nM 0.61% | 100 nM 3.05% | 833.33 nM -1.88% | 10000 nM 6.6%

Cc1cc(Nc2nc(N[C@@H](C)c3ccc(F)cc3)c(C#N)cc2F)n[nH]1
inactive: 1 nM 0.59% | 8.33 nM 0.82% | 100 nM -1.14% | 833.33 nM -3.33% | 10000 nM -13%

Oc1ccc2ccccc2c1Cc1c(O)ccc2ccccc12
inactive: 1 nM 2.61% | 8.33 nM -1.04% | 100 nM 2.9% | 833.33 nM -1.96% | 10000 nM 5.77%

COc1cc(N)c(Cl)cc1C(=O)NC1CCN(Cc2ccccc2)CC1 [clebopride]
inactive: 1 nM -1.61% | 8.33 nM -0.47% | 100 nM -0.47% | 833.33 nM 6.56% | 10000 nM 0.26%

Cc1nc(C)c(C)nc1C [chuanxiongzine]
inactive: 1 nM 2.81% | 8.33 nM 0.85% | 100 nM 2.51% | 833.33 nM 5.75% | 10000 nM 1.87%

Cc1ccc(-c2ncc[nH]2)cc1NC(=O)c1ccc(OCc2ccccn2)cc1
inactive: 1 nM -1.02% | 8.33 nM -0.95% | 100 nM -2.09% | 833.33 nM -4.18% | 10000 nM -4.54%

C1=Cc2cccc(OCC3CNCCO3)c2C1 (stereo not given) [indeloxazine]
inactive: 1 nM 1.29% | 8.33 nM 2.5% | 100 nM 1.2% | 833.33 nM 0.43% | 10000 nM -0.62%

CCCCCCCC/C=C\CCCCCCCC(N)=O [oleamide]
inactive: 1 nM -2.29% | 8.33 nM -1.34% | 100 nM -3.82% | 833.33 nM 0.76% | 10000 nM 0.18%

CC(C)N(CCC(C(N)=O)(c1ccccc1)c1ccccn1)C(C)C (stereo not given) [disopyramide]
inactive: 1 nM -2.08% | 8.33 nM -2.32% | 100 nM -1.92% | 833.33 nM -0.48% | 10000 nM -5.17%

CN(C)CCCSC(=N)N [dimaprit]
inactive: 1 nM 0.47% | 8.33 nM 0.92% | 100 nM -0.82% | 833.33 nM -1.15% | 10000 nM 2.17%

Nc1nnc(Sc2ncc([N+](=O)[O-])s2)s1
inactive: 1 nM 3.57% | 8.33 nM -1.18% | 100 nM -0.27% | 833.33 nM -2.43% | 10000 nM -20.9%

Cc1[nH]c(/C=C2\C(=O)Nc3ccc(F)cc32)c(C)c1C(=O)NCCN1CCCC1 [toceranib]
inactive: 1 nM -2.12% | 8.33 nM -2.33% | 100 nM -1.03% | 833.33 nM -1.29% | 10000 nM -7.87%

CO[C@@H]1COCC[C@@H]1N[C@@H]1CC[C@@](C(=O)N2CCc3ncc(C(F)(F)F)cc3C2)(C(C)C)C1
inactive: 1 nM 0.39% | 8.33 nM -0.35% | 100 nM 0.03% | 833.33 nM -0.05% | 10000 nM -5.58%

CN1Cc2c(C(=O)OC(C)(C)C)ncn2-c2ccsc2C1=O
inactive: 1 nM 2.57% | 8.33 nM 3.55% | 100 nM 1.79% | 833.33 nM 1.66% | 10000 nM -0.64%

O=C(NNc1ccccc1)c1ccncc1 [plurisin-1]
inactive: 1 nM 0.37% | 8.33 nM 1.32% | 100 nM 1.76% | 833.33 nM -2.79% | 10000 nM -6.02%

NC(=O)c1nc(F)cnc1O [favipiravir]
inactive: 1 nM -4.88% | 8.33 nM -2.34% | 100 nM -0.79% | 833.33 nM 0.84% | 10000 nM -6.81%

Cn1ncnc1[C@H]1c2n[nH]c(=O)c3cc(F)cc(c23)N[C@@H]1c1ccc(F)cc1 [talazoparib]
inactive: 1 nM 0.71% | 8.33 nM 2.94% | 100 nM 2.17% | 833.33 nM -0.1% | 10000 nM -3.8%

Cc1cnc(C(=O)N[C@H]2CCCCC/C=C\[C@@H]3C[C@@]3(C(=O)NS(=O)(=O)C3CC3)NC(=O)[C@@H]3C[C@@H](Oc4nc5ccccc5c5ccccc45)CN3C2=O)cn1 [paritaprevir]
inactive: 1 nM -1.75% | 8.33 nM -2.06% | 100 nM -0.72% | 833.33 nM 0.24% | 10000 nM 1.71%

Cc1c(C)c2c(c(C)c1O)CCC(C)(COc1ccc(CC3SC(=O)NC3=O)cc1)O2 (stereo not given) [troglitazone]
inactive: 1 nM 1.07% | 8.33 nM 1.5% | 100 nM 1.01% | 833.33 nM 2.48% | 10000 nM 5.84%

COc1ccc2nc3c(c(N)c2c1)CCCC3 [7-methoxytacrine]
inactive: 1 nM 0.9% | 8.33 nM 2.7% | 100 nM 0.06% | 833.33 nM 4.86% | 10000 nM 4.52%

OCCC#Cc1nc(-c2ccc(F)cc2)c(-c2ccncc2)n1CCCc1ccccc1
inactive: 1 nM 2.21% | 8.33 nM -1.75% | 100 nM -1.41% | 833.33 nM 0.51% | 10000 nM 2.27%

C[C@@H]([C@H](O)c1ccc(O)cc1)N1CCC(Cc2ccccc2)CC1 (racemic) [ifenprodil]
inactive: 1 nM 2.09% | 8.33 nM -0.2% | 100 nM 0.52% | 833.33 nM 0.72% | 10000 nM -6.19%

CNC(=O)[C@@H](c1ccccc1)N1CCc2cc(OC)c(OC)cc2[C@@H]1CCc1ccc(C(F)(F)F)cc1 [almorexant]
inactive: 1 nM 2.74% | 8.33 nM 2.39% | 100 nM 2.44% | 833.33 nM 1.95% | 10000 nM 1.06%

CCc1cc2c(cc1N1CCC(N3CCOCC3)CC1)C(C)(C)c1[nH]c3cc(C#N)ccc3c1C2=O [alectinib]
inactive: 1 nM 0.52% | 8.33 nM 1.4% | 100 nM -0.38% | 833.33 nM -1.14% | 10000 nM 0.15%

CCCCCN(CCCOC)C(=O)[C@@H](CCC(=O)O)NC(=O)c1ccc(Cl)c(Cl)c1 [dexloxiglumide]
inactive: 1 nM -5.32% | 8.33 nM -1.73% | 100 nM 2.58% | 833.33 nM -1.51% | 10000 nM 2.38%

O=c1[nH]c(=O)n([C@H]2C[C@H](O)[C@@H](CO)O2)cc1F [floxuridine]
inactive: 1 nM 1.42% | 8.33 nM 1.34% | 100 nM -1.95% | 833.33 nM -2.04% | 10000 nM -4.05%

COc1[nH]c2ccc(F)cc2c1C(=O)OCC1CCN(CCNS(C)(=O)=O)CC1
inactive: 1 nM 2% | 8.33 nM 2.46% | 100 nM 0.98% | 833.33 nM 0.39% | 10000 nM 1.56%

Oc1cc2c(cc1O)[C@H]1c3ccccc3CN[C@@H]1CC2 (racemic) [dihydrexidine]
inactive: 1 nM -2.37% | 8.33 nM -1.57% | 100 nM 0.62% | 833.33 nM -2.04% | 10000 nM 2.92%

NCC(=O)Nc1ccc(-n2nc(C(F)(F)F)cc2-c2ccc3c(ccc4ccccc43)c2)cc1
inactive: 1 nM -0.05% | 8.33 nM 2.22% | 100 nM 2.09% | 833.33 nM -1.2% | 10000 nM -3.56%

O=C(O)CNC(=O)C(CS)Cc1ccccc1 (stereo not given) [thiorphan]
inactive: 1 nM -4.27% | 8.33 nM -1.61% | 100 nM -5.99% | 833.33 nM -4.04% | 10000 nM -6.09%

Nc1ccc2cc3ccc(N)cc3nc2c1 [proflavine-hemisulfate]
inactive: 1 nM -1.46% | 8.33 nM -2.57% | 100 nM -0.42% | 833.33 nM 1.94% | 10000 nM -8.75%

O=C(Nc1nc2cccc(-c3ccc(CN4CCS(=O)(=O)CC4)cc3)n2n1)C1CC1 [filgotinib]
inactive: 1 nM -1.13% | 8.33 nM -1.84% | 100 nM 4.15% | 833.33 nM 3.84% | 10000 nM -1.27%

CC(=O)N[C@H]1[C@H]([C@H](O)[C@H](O)CO)OC(O)(C(=O)O)C[C@@H]1O (mixture of isomers) [aceneuramic-acid]
inactive: 1 nM -6.31% | 8.33 nM 1.91% | 100 nM -1.39% | 833.33 nM -2.36% | 10000 nM -0.15%

CC(C)CCC[C@@H](C)[C@H]1CC[C@H]2[C@@H]3CCC4=CC(=NO)CC[C@]4(C)[C@H]3CC[C@]12C [olesoxime]
inactive: 1 nM -0.01% | 8.33 nM 0.28% | 100 nM -0.33% | 833.33 nM -0.32% | 10000 nM 3.9%

CNCCC=C1c2ccccc2C=Cc2ccccc21 [norcyclobenzaprine]
inactive: 1 nM -0.66% | 8.33 nM 3.83% | 100 nM -2.37% | 833.33 nM -0.19% | 10000 nM -7.92%

CN(C)Cc1ccc(-c2nc3cccc4c3n2CCNC4=O)cc1
inactive: 1 nM 0.51% | 8.33 nM 4.23% | 100 nM 3.95% | 833.33 nM 1.65% | 10000 nM 6.38%

O=C1CC[C@@]2(O)[C@H]3Cc4ccc(O)c5c4[C@@]2(CCN3CC2CC2)[C@H]1O5
inactive: 1 nM 4.81% | 8.33 nM 3.83% | 100 nM 1.26% | 833.33 nM -1.24% | 10000 nM 0.01%

Cc1cc2c(N3CCCC3)nc(N3CCCC3)nc2n1C
inactive: 1 nM 1.39% | 8.33 nM 5.02% | 100 nM 4.75% | 833.33 nM 3.21% | 10000 nM 3.47%

Cc1cc(-c2nc(C(=O)Nc3cn(C4CCOCC4)nc3C(N)=O)co2)ccn1
inactive: 1 nM -2.34% | 8.33 nM -3.32% | 100 nM -0.57% | 833.33 nM -4.01% | 10000 nM -5.6%
